The values that follow come from PubChem BioAssay (EPA / NIEHS).

A structure can be active in one record and inactive in another. The source made the active and inactive calls. Rule for the calls: active = hit-call score of the fitted dose curve at least 0.9, where 1 is the maximum; inactive = score below 0.9.

The test in a line: CCTE_Shafer_MEA_dev_per_network_spike_spike_number_mean: CCTE's Neural Network Formation Assay for Mean Number of Spikes in a Network Spike, Shafer Lab (AID 2284053). As for the experimental part: CCTE_Shafer_MEA_dev assay is conducted using Axion Biosystems 48 well microelectrode array (MEA) plates and Maestro recording system. Each well of the MEA plate contains a grid of 16 microelectrodes embedded in the culture surface. Electrically active cells, such as neurons, can be cultured over the electrodes, and electrical activity in these cells can be recorded extracellularly. The spontaneous firing of neurons is captured from each electrode on a microsecond timescale providing both temporally and spatially precise data. […] The CCTE_Shafer_MEA_dev assay uses primary cultures of rat cortical neurons. Recordings are made on days post-plating 5, 7, 9 and 12. As these cultures mature over time, neural networks develop functional activity and form cohesive networks in which electrical activity can be highly coordinated. CCTE_Shafer_MEA_dev_per_network_spike_spike_number_mean is 1 of 19 assay components of the CCTE_Shafer_MEA_dev assay. It measures the average number of spikes (action potential firings) in a network spike (temporally-clustered group of spikes across multiple electrodes) as the number of spikes that occur within a 0.05 s time window at the peak of a network spike divided by the total number of network spikes during a recording in a microelectrode array (MEA) using Axion Biosystems Maestro 768 channel amplifier with the AxIS adaptive spike detector. To collapse across multiple recordings made on days post-plating 5, 7, 9 and 12, the trapezoidal area-under-the-curve of the component is calculated.Data from the assay component CCTE_Shafer_MEA_dev_per_network_spike_spike_number_mean was analyzed into 1 assay endpoint. This assay endpoint, CCTE_Shafer_MEA_dev_per_network_spike_spike_number_mean, was analyzed in the negative analysis fitting direction relative to DMSO as the negative control and baseline of activity. Using a type of functional reporter, gain or loss-of-signal activity can be used to understand electrical activity.
On the day prior to culture, each well was coated thoroughly with 150 uL of 0.05% polyethyleneimine (PEI, Sigma Cat P3143) in 50 mM HEPES (Sigma Cat H7523) at a pH of 8. The plate was incubated at 37C for one hour. PEI was rinsed out with 500 uL of sterile water three times. Plates were stored at 4C until the day of culture. This culture was plated at a seeding density of 1.5 x 10^5 cells/well on a 48-well MEA plate, prepared as described above. Cells were administered via a 25 uL media/laminin ([…]; Sigma Cat L2020-1MG) drop directly onto the microelectrode array, as adding the cells with the laminin results in better attachment than pre-coating with laminin. After 2 hours, an additional 475 uL of cortical media was added and the cells returned to the incubator. Exposure starts at day 0 of plating and is continued over twelve days of network development until the experiment is terminated. Cells are fed with fresh medium on DIV 5 and 9, following the recordings on those days. The entire volume of media in the well is exchanged and any vehicle or compound treatment is renewed. Complete details are found in OP-NHEERL/ISTD/SBB/TJS/2015-03-r0 (available on request, email shafer.tim@epa.gov). Measurement of the electrical activity is non-invasive, and recordings can be made from the same plate over multiple different days of the culture. In cortical neurons, this allows for the measurement of extracellular action potentials over the period during which networks form in the MEA plate.
Turning to `FCOC(C(F)(F)F)C(F)(F)F`, the outcome was inactive.

`O=P(O)(O)CCC(F)(F)C(F)(F)C(F)(F)C(F)(F)C(F)(F)C(F)(F)F`: the outcome was inactive.

For the compound `NC(C(F)(F)F)C(F)(F)F`, the call was inactive.

Take `Nc1ccn([C@@H]2O[C@H](CO)[C@@H](O)C2O)c(=O)n1` (some centres not stated): the AC50 (commonly the midpoint of the concentration-response curve, whichever way the signal moves) was 205 nM (active).

As to `O=C(OC(=O)C(F)(F)C(F)(F)F)C(F)(F)C(F)(F)F`, the call was inactive.

As for `CN(CCO)S(=O)(=O)C(F)(F)C(F)(F)C(F)(F)C(F)(F)C(F)(F)C(F)(F)C(F)(F)C(F)(F)F`, the outcome was inactive.

`COC(=O)C(F)(F)C(F)(F)C(F)(F)F`: the compound was classed as inactive.

With `O=CC(F)(F)C(F)(F)C(F)(F)C(F)F`, the compound was called inactive.

In the case of `O=C(CC(=O)C(F)(F)C(F)(F)C(F)(F)F)c1cccs1`, the AC50 is 3720 nM (active).

For the compound `O=C(C=C(O)C(F)(F)F)C(F)(F)F`, the outcome was inactive.

For `CN(Cc1cnc2nc(N)nc(N)c2n1)c1ccc(C(=O)N[C@@H](CCC(=O)O)C(=O)O)cc1`, the concentration at half-maximal activity (AC50) was 25.8 nM (active).

As to `CC(C)c1c(C(=O)Nc2ccccc2)c(-c2ccccc2)c(-c2ccc(F)cc2)n1CC[C@@H](O)C[C@@H](O)CC(=O)O`, the half-maximal activity concentration (AC50) is 8.16 nM (active).

On to `O=C(CCCN1CCC(O)(c2ccc(Cl)cc2)CC1)c1ccc(F)cc1`, for which the AC50 was 753 nM (active).

With `O=C(F)C(F)(F)C(F)(F)C(F)(F)C(=O)F`, the call was inactive.

Regarding `CN(C)CCOC(c1ccccc1)c1ccccc1`, the outcome was inactive.

Consider `OCC(F)(F)C(F)(F)C(F)(F)C(F)(F)C(F)(F)C(F)(F)C(F)(F)C(F)(F)C(F)(F)C(F)(F)C(F)(F)F`, for which the AC50 was 6630 nM (active) and the compound was called inactive.

`O=C(O)CCC(F)(F)C(F)(F)C(F)(F)C(F)(F)C(F)(F)F`: the result was inactive.

As to `O=C(O)C(F)(F)OC(F)(F)C(F)(F)OC(F)(F)C(F)(F)OC(F)(F)C(F)(F)C(F)(F)C(F)(F)F`, the call was inactive.

As to `O=P(O)(O)CCC(F)(F)C(F)(F)C(F)(F)C(F)(F)C(F)(F)C(F)(F)C(F)(F)C(F)(F)F`, the AC50 was 4230 nM (active).

With `O=CC(F)(F)C(F)(F)C(F)(F)F`, the outcome was inactive.

For `C=CC(F)(F)C(F)(F)C(F)(F)C(F)(F)F`, the result was inactive.

Consider `O=C1NS(=O)(=O)c2ccccc21`, for which the compound was called inactive.

On to `O=C(F)C(F)(F)C(F)(F)C(F)(F)C(F)F`, for which the compound was called inactive.

Turning to `FC(F)=C(F)C(F)(F)C(F)(F)C(F)(F)C(F)F`, the result was inactive.

For `COC(=O)C(F)(F)C(F)(F)C(F)(F)C(F)(F)C(F)(F)F`, the compound was classed as inactive.

Turning to `CC(=O)Nc1ccc(O)cc1`, the call was inactive.
